# Measured values published in PubChem BioAssay.
# Tests used:
# Assay in all cases: inhibition of PEG-3 promoter-driven reporter – cell-based, HeLa, luciferase, CREF/GAPDH counter-screen panel, dose response (AID 624167)
# PEG-3 [1] = target: PEG-3 (UniProt Q6IN02); conditions: CREF/GAPDH counter-screens; HeLa PEG-Prom luciferase reporter, overnight, run 1, dose range 1, at 100 µM (top of the series) unless noted
# PEG-3 [2] = target: PEG-3 (UniProt Q6IN02); conditions: CREF/GAPDH counter-screens; HeLa PEG-Prom luciferase reporter, overnight, run 2, dose range 1, at 100 µM (top of the series) unless noted
# Rat fibroblasts (CREF) [3] = conditions: CREF/GAPDH counter-screens; run 1, dose range 1, at 100 µM (top of the series)
# Rat fibroblasts (CREF) [4] = conditions: CREF/GAPDH counter-screens; run 2, dose range 1, at 100 µM (top of the series)
# PEG-3, sequence (Q6IN02 whole entry, looked up): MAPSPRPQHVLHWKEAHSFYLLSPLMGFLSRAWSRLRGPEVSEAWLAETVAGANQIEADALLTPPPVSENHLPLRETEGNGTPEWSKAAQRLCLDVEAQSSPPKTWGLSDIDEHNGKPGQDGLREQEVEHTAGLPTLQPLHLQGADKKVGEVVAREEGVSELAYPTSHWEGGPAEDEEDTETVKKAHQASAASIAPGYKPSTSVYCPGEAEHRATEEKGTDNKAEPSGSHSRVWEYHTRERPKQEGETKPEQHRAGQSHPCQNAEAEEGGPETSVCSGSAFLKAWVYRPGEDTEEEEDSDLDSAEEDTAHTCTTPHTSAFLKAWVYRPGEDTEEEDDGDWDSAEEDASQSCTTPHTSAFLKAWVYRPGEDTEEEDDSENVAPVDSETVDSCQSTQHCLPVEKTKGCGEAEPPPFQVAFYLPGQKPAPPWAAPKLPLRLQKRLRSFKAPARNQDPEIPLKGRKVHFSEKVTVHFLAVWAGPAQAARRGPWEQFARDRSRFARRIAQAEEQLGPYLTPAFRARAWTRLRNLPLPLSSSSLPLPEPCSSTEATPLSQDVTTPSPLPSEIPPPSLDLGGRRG
SMILES,inhibition (PEG-3 [1]),inhibition (PEG-3 [2]),inhibition (Rat fibroblasts (CREF) [3]) [%],inhibition (Rat fibroblasts (CREF) [4]) [%]
CCC(c1ccc(O)c(O)c1)C(CC)c1ccc(O)c(O)c1 (centres undefined),102%,101%,100,97.1
CN=c1scc(-c2cccs2)n1/N=C/c1ccccc1O,93.6%,102%,98.2,97.1
Cc1c(C)c2ccc(OCC(=O)Nc3ccccn3)c(C)c2oc1=O,99.2%,93.2%,98.5,97.8
Cc1nc(C)c(C(=O)N/N=C/c2cc(Br)ccc2O)s1,101%,101%,52.7,46.2
COc1cc(CNCCCN2CCOCC2)cc(Br)c1OCc1ccc(Cl)cc1,99.2%,101%,100,99.1
Cc1ccc(OCC(=O)c2cc(C)n(-c3ccccc3)c2C)c([N+](=O)[O-])n1,77.6%,74.5%,-20,-61.9
Cc1cc(NC(c2cccnc2)c2ccc3cccnc3c2O)no1 (centres undefined),63.9%,74%,59.7,94.9
Cc1cc(C(=O)Nc2cccc(C(=O)O)c2)oc1C,88.1%,85.8%,49.8,52.7
CN1C/C(=C/c2ccccc2[N+](=O)[O-])C(=O)/C(=C\c2ccccc2[N+](=O)[O-])C1,101%,102%,71.1,95.6
CC(=O)NC(c1ccc(N(C)C)cc1)c1cc(Cl)c2cccnc2c1O (centres undefined),76.1%,88.8%,-10.5,94.6
Cc1ccsc1/C=N/Nc1cccc(C(=O)O)c1,98.1%,88.9%,51.5,42.9
C=CCn1c(C)cc(C(=O)COc2ccc(C)nc2[N+](=O)[O-])c1C,61.3%,43.4%,42.2,46.5
O=C(N/N=C/c1cc([N+](=O)[O-])ccc1O)c1ccc(COc2ccc3c(c2)CCC3)o1,52.4%,"95.1% [run 2, dose range 1, at 25 µM]",29.5,55.1
O=C(COc1ccc(Cl)cc1Cl)Nc1ccccn1,94%,98.4%,101,99.7
CCOc1cccc(/C=N/NC(=S)Nc2cc(S(=O)(=O)N3CCOCC3)ccc2N2CCOCC2)c1O,70.7%,50.5%,26.2,48.3
Cc1cc(C)c2c(N)c(C(=O)Nc3ncc(C)s3)sc2n1,90.9%,98.2%,99.2,98.9
Brc1ccc(N/N=C(/N=Nc2nn[nH]n2)c2ccccc2)cc1,100%,99.8%,75.7,70
COC(=O)c1c(N)sc(C(=O)NCCc2ccccc2)c1C,101%,102%,93.6,92.9
COc1cccc(/C=N/NC(=O)c2ccc(-c3ccccc3)cc2)c1O,81%,79.7%,69.8,67.6
Oc1c(I)cc(Cl)c2cccnc12,71.1%,41.4%,87,85.5
CN1CCC2(CC1)N=C(c1ccc(F)cc1)C(=S)N2C(=O)c1ccc(C(C)(C)C)cc1,102%,99%,98.7,68.4
CS(=O)(=O)c1ccc(-c2cn3cc(C(=O)O)ccc3n2)cc1,82.1%,57.2%,71,66.8
Cc1ccc(NC(=S)NC(=O)c2ccc(F)cc2)cc1S(=O)(=O)Nc1ccccc1Cl,70.7%,36.1%,-12,91.7
CCCC(=O)NC(c1ccc(Cl)cc1)c1ccc2cccnc2c1O (centres undefined),99.9%,98.7%,12.3,28.1

SMILES,inhibition (PEG-3 [1]),inhibition (PEG-3 [2]),inhibition (Rat fibroblasts (CREF) [3]) [%],inhibition (Rat fibroblasts (CREF) [4]) [%]
CCCC(=O)NC(c1ccc(C)cc1)c1ccc2cccnc2c1O (centres undefined),96.2%,83.5%,3.2,23.3
NC1=C(Br)C(=O)c2ncccc2C1=O,99.1%,101%,98.1,98.6
Brc1ccc(N=Nc2ccc3ccccc3n2)cc1,93.5%,94.5%,97.1,96.3
Cc1ccccc1OCC(=O)Nc1cccc(C(=O)O)c1,99.1%,95.1%,95.9,68.4
Cc1cc(N2CCN(C)CC2)ccc1NC(=O)c1c2c(nc3ccccc13)CCN(Cc1ccccc1)C2,101%,98.9%,99.4,99.8
Oc1c(Br)cc(Br)c2cccnc12,81.8%,71%,88.2,94.5
O=C(NC(=O)c1ccccc1)Nc1ccccn1,98.8%,94%,95.3,96.8
O=[N+]([O-])c1ccc(S(=O)(=O)c2ccccc2)nc1,99.3%,101%,99.3,98.6
CN(C)c1c([N+](=O)[O-])cc(N2C(=O)C=CC2=O)cc1[N+](=O)[O-],102%,102%,101,100
COC(CNC(=O)c1ccc2c3c(onc13)-c1ccccc1C2=O)OC,102%,102%,98.9,100
O=c1c2ccccc2cnn1-c1nc2ccccc2[nH]1,98.4%,99.5%,101,100
CN(C(=O)COC(=O)/C=C/c1cccc([N+](=O)[O-])c1)C1CCS(=O)(=O)C1 (centres undefined),47.5%,44.7%,6.76,36.6
O=C(Nc1ccccc1)c1nc[nH]c1C(=O)NCCCCCCNC(=O)c1[nH]cnc1C(=O)Nc1ccccc1,-14.1%,24.2%,-4.97,-1.9
O=C(O)c1ccc(N/N=C/c2ccc(OC(=O)c3cccc(Cl)c3)cc2)cc1,101%,99.4%,46.5,40
COC1CC(C)C(OC)c2cc(O)cc(c2O)NC(=O)C(C)=CC=CC(C)C(OC(N)=O)C(C)=CC(C)C1OC (centres undefined),94%,100%,97.1,98.6
CN[C@H]1C[C@H]2c3[nH]c4ccc(-c5ccc(OC)cc5)cc4c3CCN2C(=O)[C@H]1[C@H](C)O,102%,98.8%,96,99.6
COc1ccc(CCN2C(=O)C=CC2=O)cc1OC,102%,101%,99.5,98.6
Cc1ccc(-n2c(N)c(C(=O)Nc3c(C)n(C)n(-c4ccccc4)c3=O)c3nc4ccccc4nc32)cc1,52.5%,62.7%,89.4,83.7
O=[N+]([O-])c1nn(-c2ccc3c(c2)OCCO3)n(O)c1=Nc1ccc(Cl)cc1,48.4%,73.7%,13.6,8.03
CC1=NOC(=O)/C1=C\c1ccc(-c2ccccc2Br)o1,99.2%,98.5%,94.2,53.8
CCc1ccc(/C=C2\SC(=S)N(CCCC(=O)Nc3ccccn3)C2=O)cc1,92.7%,81%,-3.09,94.6
OCCNc1c2ccccc2nc2ccccc12,99.6%,98.1%,73.9,94.8
CCSc1nc2ccccc2n1C(=O)/C=C\c1ccc(OC)c(OC)c1,99.4%,95.2%,46.8,91.8
O=C(/C=C/c1ccccc1)Nc1cccc(C(=O)O)c1,99%,97.4%,96.8,95.7

SMILES,inhibition (PEG-3 [1]),inhibition (PEG-3 [2]),inhibition (Rat fibroblasts (CREF) [3]) [%],inhibition (Rat fibroblasts (CREF) [4]) [%]
COc1ccc(/C=C2/CCCC(CN(C)C)C2=O)cc1 (centres undefined),99.5%,98.8%,95.5,68.5
Cc1ccc2nc(C)cc(Nc3ccc([N+](=O)[O-])cc3)c2c1,102%,101%,98.1,98.9
CCc1ccc(/C=C2\SC(=S)N(CCCC(=O)Nc3cc(C)on3)C2=O)cc1,80%,87.3%,29.1,27.4
CCCOc1ccc2cc(-c3ccccn3)c(=O)oc2c1,93.5%,94.5%,96.1,95.4
NC(Cc1ccc(F)cc1)c1csc(Nc2cc(Oc3ccccc3)ncn2)n1 (centres undefined),102%,101%,95.3,94.1
COc1ccc(S(=O)(=O)/N=C2\C=C(Nc3ccc(O)cc3)C(=O)c3ccccc32)cc1,96.4%,99.7%,101,97.4
CC(=O)c1sc2c(c1OC(=O)c1ccc(Cl)cc1Cl)c(=O)n(-c1ccccc1)c(=S)n2-c1ccccc1,82.6%,96.3%,14.9,61.6
O=c1c2ccccc2sc2nc(CCl)nn12,102%,102%,-2.66,33.8
CCCn1nc(C(=O)Nc2nc(-c3ccccn3)cs2)c2ccccc2c1=O,84.7%,80.4%,7.59,23.2
CC(C)CC(=NNC(=O)c1ccncc1)c1cc(Cl)ccc1O,76.9%,"93.6% [run 2, dose range 1, at 50 µM]",73.9,81.7
COc1cc(SC)ccc1C(=O)Nc1ncc(C)s1,95.5%,98.2%,97.8,97.3
CCCC(=O)NC(c1ccccc1)c1ccc2cccnc2c1O (centres undefined),36.8%,"71% [run 2, dose range 1, at 25 µM]",59,44.9
O=[N+]([O-])c1ccc(-c2ccc(/C=N/Nc3nc(NCc4ccccc4)nc(N4CCOCC4)n3)o2)cc1,99.5%,91.5%,97.5,96.9
CN=c1sc2c(n1C)C(=O)c1ccccc1C2=O,101%,98.9%,97.8,98.9
Cc1cccc(OCC(=O)NCC(=O)N/N=C/c2cc(Br)cc(Br)c2O)c1,75%,86.2%,65.6,74.7
CCCCCN1C=CC(=C2C(=O)c3ccccc3C2=O)C=C1,102%,99.1%,98.2,98.3
CC(C)CCCCCCCCCCCCC(=O)NCC(=O)NC1C(O)C(O)C(Nc2ncnc3nc[nH]c23)OC1C(O)CO (centres undefined),102%,98.2%,99.5,9.65
O=C(N/N=C/c1ccc(Cl)c([N+](=O)[O-])c1)c1cc(-c2ccc3c4c(cccc24)CC3)n[nH]1,"95.1% [run 1, dose range 1, at 50 µM]",93.6%,-4.6,4.99
CCN1C=CC(=C2C(=O)c3ccccc3C2=O)C=C1,96.8%,98.3%,99.8,101
CC(=O)NC(c1ccc(Cl)cc1Cl)c1ccc2cccnc2c1O (centres undefined),96.5%,96.7%,-0.0688,0.461
Cc1ccc(/C=C2\SC(=S)N(CCCC(=O)NNC(=O)c3ccccc3O)C2=O)cc1,81.6%,73.5%,10.1,11
O=C(Nc1cccc(C(=O)O)c1)Nc1ccc2c(c1)OCO2,95.9%,94.8%,84.8,85.5
Cc1cc(C)c2sc(NNC(=O)c3ccc(S(=O)(=O)N4CCc5ccccc5C4)cc3)nc2c1,84.2%,94.7%,53.3,25.5
